Structures are written as SMILES. Results filed as inconclusive are left out. Active and inactive are the calls of the source. The call rests on the fitted dose curve; in most records, active means well fitted curve in the direction sought with a large enough effect; inconclusive means small, poorly fitted or top-dose-only effect, or another doubt; inactive means no such curve, though single readings can be large; an effect the other way counts as inactive or inconclusive.
Potency means the concentration at half of the fitted maximal effect.

The target in the first experiment is Aldehyde dehydrogenase, mitochondrial (Homo sapiens) (UniProt P05091). The experiment is described as follows: qHTS for Inhibitors of the Aldehyde Dehydrogenase Family (ALDH2) Primary screen (AID 2061308). Further: nearly all actives have a fitted effect of over 55% in size.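 On activity change, negative = inhibition: plate controls were vehicle for no effect and reference inhibitor for full effect.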 The note with it: ALDH2 enzyme inhibition qHTS, 1536-well; series mostly up to 56 µM; activity change, negative = inhibition: at the top concentration.
In the case of `CC(=O)Nc1ccc(CNc2ncnc3ccc(-c4c(C)noc4C)cc23)cc1`, the “activity change, negative = inhibition” value is -1.93% (inactive). Take `CN1CCN(c2cccc(Nc3nn4c(=O)c5ccc(N(C)C)cc5nc4s3)c2)CC1`: the “activity change, negative = inhibition” value is -19.1% (inactive).

On to `O=S(=O)(Nc1nccs1)c1ccc(Nc2nc(-c3ccc(F)cc3)cs2)cc1`, for which the “activity change, negative = inhibition” value was -25.3% (inactive). On the same count and under the same terms, the figure for `COc1cccc(C2c3c(ncn(-c4ccccc4C(C)(C)C)c3=N)Oc3ccc4ccccc4c32)c1` (configuration not stated) is 2.21% (inactive); for `O=C1CCCC2=C1C(c1ccccc1)N=C(Nc1nc3ccccc3o1)N2` (configuration not stated) it is 0.937% (inactive); for `O=C1NC(=O)/C(=C/c2ccco2)N1` it is 5.45% (inactive). Same read-out and setting: in the case of `O=C(OCC#CCSc1nnc(-c2ccccc2F)o1)c1ccc(F)cc1` it was 3.47% (inactive); in that of `S=C(NCCCN(Cc1ccc(Cl)c(Cl)c1)c1ccc(Br)cn1)NCCc1cnc[nH]1`, 10.1% (inactive); in that of `O=S(=O)(Nc1cnc2ccccc2c1)c1ccc(NCc2cccc(Cl)c2O)cc1`, -23.1% (inactive). Same read-out and setting: in the case of `O=C(OCC#CCSc1nnc(-c2cccc3ccccc23)o1)c1ccccc1` it was -1.58% (inactive).

`O=c1c2ccccc2nc2sc(Nc3ccc4c(c3)CCC4)nn12`: the “activity change, negative = inhibition” value is -2.29% (inactive). Same read-out and setting: in the case of `Cc1cc(NS(=O)(=O)c2ccc(C(=O)NCc3ccc(Cl)c(Cl)c3)cc2)no1` it was 17.3% (inactive); in that of `O=C(OCC#CCSc1nnc(-c2cccc3ccccc23)o1)c1cccc(F)c1`, -14.2% (inactive). The same measure, in the same setting: in the case of `COc1ccc(S(=O)(=O)Nc2cc(OC)cc3cccnc23)cc1` it was -19.3% (inactive); in that of `O=C(Nc1cccnc1)C1CCCCC1`, -8.64% (inactive); in that of `CCOc1ccc(CCNC(=O)c2cc3sccc3n2Cc2ccc(Cl)c(F)c2)cc1OCC`, 4.81% (inactive). Same read-out and setting: the figure for `CCOC(=O)C1CCN(C(=O)C(C)(C)NC(=O)Nc2ccc3sccc3c2)CC1` is -7.44% (inactive); for `N#Cc1c(-c2ccco2)no[n+]1[O-]` it is -4.77% (inactive); for `O=C(NCCc1nc2ccccc2n1CCOc1ccccc1F)C1CCCCC1` it is 6.36% (inactive). As for `CC(=O)Nc1ncc(S(=O)(=O)Nc2cnccc2C(=O)Nc2nc(-c3ccccc3)cs2)s1`, the “activity change, negative = inhibition” value is -16.1% (inactive).

On to `N#Cc1c(-c2cccc([N+](=O)[O-])c2)no[n+]1[O-]`, for which the Potency is 7.94 µM (active). In the case of `c1ccc(CNc2ccc(N3CCOCC3)cc2)cc1`, the “activity change, negative = inhibition” value was -17.4% (inactive). The same measure, in the same setting: the figure for `CC(=O)O[C@@H]1c2c3c(cc(O)c2C(=O)O[C@@H]1C)O[C@@]1(C)[C@@H](O)C[C@H]2C(C)(C)C(=O)C=C[C@]2(C)[C@@H]1C3` is -4% [at 28 µM] (inactive); for `Cc1ccc(-c2nccc(=O)n2C(C)C(=O)NCCc2ccccc2)cc1` (configuration not stated) it is 0.163% (inactive). On the same count and under the same terms, in the case of `Cc1ccc(-c2cc(C(=O)Nc3ccc(C(=O)O)cc3)c3ccccc3n2)cc1C` it was 8.84% (inactive); in that of `Cc1ccc2nc3sc(C(=O)N4CCN(C5CCN(C)CC5)CC4)cc3cc2c1`, -1.16% (inactive). On the same count and under the same terms, in the case of `Cn1c2cc(S(C)(=O)=O)sc2c2cnn(Cc3ccccc3F)c(=O)c21` it was 1.58% (inactive). As to `c1nc(NCC2CCCCO2)c2cc(-c3ccc4c(c3)OCO4)ccc2n1` (configuration not stated), the “activity change, negative = inhibition” value is -10.4% (inactive). With `O=C1c2ccccc2NC(c2ccc(-c3ccc(C(F)(F)F)cc3)o2)N1O` (configuration not stated), the Potency is 4.47 µM (active). Consider `CN(C)[S+](=O)([O-])c1ccc(-c2ccc(=O)n(CC(=O)NCCc3ccccc3)n2)cc1`, for which the “activity change, negative = inhibition” value was 13.4% (inactive). On the same count and under the same terms, the figure for `CCCn1c(C)nc2c(N(C)CCN(C)C)nc(C)nc21` is 11.6% (inactive); for `O=[S+]([O-])(Nc1ccc(-c2nc3ccccc3[nH]2)cc1)c1ccc2c(c1)CCO2` it is 0.446% (inactive). Turning to `N#Cc1c(-c2ccc(F)c(Br)c2)no[n+]1[O-]`, the Potency is 3.98 µM (active). For `CC(C)c1ccccc1-c1ncc(N)c(NCc2ccc(-c3cccnc3)cc2)n1`, the “activity change, negative = inhibition” value was 63.8% (inactive). With `Cc1cc(C)nc(NC(=S)N2CCN(c3cccc(OC(F)F)c3)CC2)c1`, the “activity change, negative = inhibition” value is -16.7% (inactive).

For the compound `Cc1ccc(OCCn2c(CCNC(=O)C3CCCCCC3)nc3ccccc32)cc1`, the “activity change, negative = inhibition” value was -12.8% (inactive).

On to `O=C(OCC#CCSc1nnc(-c2cccc3ccccc23)s1)c1cccs1`, for which the “activity change, negative = inhibition” value is 9.45% (inactive). The same measure, in the same setting: the figure for `Cc1cc(-c2nnc3n2CCCCC3)c(C)n1-c1ccc([N+](=O)[O-])cc1` is -15.5% (inactive). Still for that read-out and setting: in the case of `CCCn1c(-c2ccc(F)cc2)nc2c(NCCCN3CCOCC3)nc(C)nc21` it was 12.1% (inactive); in that of `COc1ccc(-c2ccc3ncnc(NCC4CCCO4)c3c2)cc1OC` (configuration not stated), -5.78% (inactive).

In the next experiment the target is Retinal dehydrogenase 2 (Homo sapiens) (UniProt O94788). Put plainly: qHTS for Inhibitors of the Aldehyde Dehydrogenase Family (ALDH1A2) Confirmation screens (AID 2061314). Further: nearly all actives have a fitted effect of over 65% in size. On activity, negative = inhibition: on the % scale 0 is the no-effect control and ±100 the full control effect. The note with it: ALDH1A2 enzyme inhibition qHTS confirmation; series mostly up to 45.9 µM; activity, negative = inhibition: at the top concentration. For orientation: Quantitative high-throughput screening tests each substance at several concentrations.
For `CN1CCN(c2cccc(Nc3nn4c(=O)c5ccc(N(C)C)cc5nc4s3)c2)CC1`, the Potency is 14.2 µM (active). On the same count and under the same terms, the figure for `O=S(=O)(Nc1nccs1)c1ccc(Nc2nc(-c3ccc(F)cc3)cs2)cc1` is 14.2 µM (active). Take `O=C1CCCC2=C1C(c1ccccc1)N=C(Nc1nc3ccccc3o1)N2` (configuration not stated): the “activity, negative = inhibition” value is -30.6% (inactive). Take `COc1ccc(S(=O)(=O)Nc2cc(OC)cc3cccnc23)cc1`: the Potency is 1.42 µM (active). Same read-out and setting: the figure for `CC(=O)Nc1ncc(S(=O)(=O)Nc2cnccc2C(=O)Nc2nc(-c3ccccc3)cs2)s1` is 10.1 µM (active); for `N#Cc1c(-c2cccc([N+](=O)[O-])c2)no[n+]1[O-]` it is 5.04 µM (active). Still for that read-out and setting: the figure for `c1ccc(CNc2ccc(N3CCOCC3)cc2)cc1` is 12.7 µM (active). With `Cc1ccc2nc3sc(C(=O)N4CCN(C5CCN(C)CC5)CC4)cc3cc2c1`, the “activity, negative = inhibition” value was -8.15% (inactive). As for `c1nc(NCC2CCCCO2)c2cc(-c3ccc4c(c3)OCO4)ccc2n1` (configuration not stated), the Potency was 22.5 µM (active). On the same count and under the same terms, in the case of `O=C1c2ccccc2NC(c2ccc(-c3ccc(C(F)(F)F)cc3)o2)N1O` (configuration not stated) it was 22.5 µM (active). The same measure, in the same setting: the figure for `N#Cc1c(-c2ccc(F)c(Br)c2)no[n+]1[O-]` is 2.52 µM (active); for `Cc1cc(-c2nnc3n2CCCCC3)c(C)n1-c1ccc([N+](=O)[O-])cc1` it is 22.5 µM (active).
